Some test systems named below: DLD-1; HOP-18; KM-20L2; LXFL 529; RXF 631; XF498; DMS-273; SNB-78.
Holding throughout (assay): NCI tumour cell line growth inhibition, 48 h

Entries with a potency or affinity are not part of this list. Only a part of the results of these assays is listed, not drawn at random.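 Compound exposure: 48 hours, 5 concentrations, 96-well plates. Abbreviation: GI50, concentration required for 50% inhibition of growth.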 Where only a bound is given, the exact number is not on record here.

As for “[Bis(aminomethyl)pentamethylenesilane]dichloropaltinum(II), CHEMBL2146202”, the GI50 was 31.1 µM in the test on DLD-1; 37.7 µM with HOP-18; 12.2 µM with KM-20L2; 12.9 µM with LXFL 529; 18.4 µM in the test with RXF 631; 11.5 µM with XF498.

For “[Bis(aminomethyl)diethylsilane]tetrachloroplatinum(IV), CHEMBL2146203”, the GI50 amounted to 8.65 µM in the test on DLD-1; 13 µM with HOP-18; 1.45 µM in the test on KM-20L2; 4.34 µM with LXFL 529; 4.21 µM in the test with RXF 631; 2.77 µM in the test on XF498.

As to “[Bis(aminomethyl)pentamethylenesilane]tetrachloropaltinum(IV), CHEMBL2146204”, the GI50 with DLD-1 was determined as 4.58 µM; in the test on HOP-18 it was 42.6 µM; in the test on KM-20L2, 3.14 µM; in the test with LXFL 529 it was 4.97 µM; in the test with RXF 631, 4.63 µM; in the test on XF498, 2.86 µM.

“mu-(1,7-nanodiamine-N,N')bis-(cis-aminedichloroplatimum (II)), CHEMBL2146215”: the GI50 amounted to 36.2 µM with DLD-1; 4.54 µM in the test with DMS-273; 84.1 µM in the test on HOP-18; 35.9 µM with KM-20L2; 46.2 µM in the test on LXFL 529; 47.2 µM with RXF 631. The GI50 in the test with SNB-78 was 48.8 µM.

For CISPLATIN, CHEMBL11359, the GI50 is 6.03 µM in the test with DLD-1; 7.71 µM with HOP-18; 7.48 µM with KM-20L2; 4.83 µM in the test with LXFL 529; 1.49 µM in the test with SNB-78.

Turning to “[Bis(aminomethyl)tetramethylenesilane]dichloropaltinum(II), CHEMBL2146205”, the GI50 is 39.1 µM in the test on DLD-1; 14.6 µM in the test with DMS-273; 43.5 µM in the test on HOP-18; 24.4 µM with KM-20L2; 27.4 µM in the test on LXFL 529; 49.3 µM in the test on RXF 631. In the test with XF498, this substance displayed a GI50 of 28 µM.

Consider “[Bis(aminomethyl)tetramethylenesilane]tetrachloropaltinum(IV), CHEMBL2146189”, for which the GI50 in the test with DLD-1 was determined as 11.8 µM; in the test on HOP-18, 24.3 µM; in the test with KM-20L2 it was 2.99 µM; in the test with LXFL 529, 12.2 µM; with RXF 631 it was 7.26 µM; with XF498, 3.56 µM.

Regarding “[Bis(aminomethyl)dimethylsilane]tetrachloroplatinum(IV), CHEMBL2146190”, the GI50 in the test with DLD-1 stood at 12.8 µM; in the test on DMS-273 it was 1.02 µM; in the test with KM-20L2 it was 3.58 µM; with LXFL 529 it was 14.2 µM; with RXF 631, 34.9 µM; with SNB-78, 3.22 µM. Further, the GI50 in the test with XF498 was 2.9 µM.

“[Bis(aminomethyl)dimethylsilane]dichloroplatinum (II), CHEMBL2146201”: the GI50 with DMS-273 is 5.62 µM; in the test on LXFL 529, 44.2 µM; in the test on RXF 631 it was more than 100 µM; in the test with SNB-78 it was 16.7 µM; with XF498, 17.2 µM.

Regarding “[Bis(aminomethyl)ethylmethylsilane]tetrachloroplatinum(IV), CHEMBL2146192”, the GI50 was determined as 0.587 µM in the test with DMS-273; 6.22 µM with LXFL 529; 14.3 µM in the test with RXF 631; 3.35 µM in the test on SNB-78; 4.22 µM with XF498.

In the case of “cis-Bis[[(trimethylsilyl)methyl]amino]tetrachloroplatinum(IV), CHEMBL2146191”, the GI50 was 12.1 µM in the test on DMS-273; 2.15 µM with LXFL 529; 3.41 µM with RXF 631; 7.36 µM in the test with SNB-78; 11 µM with XF498.

These data come from ChEMBL document CHEMBL1201862, “PubChem BioAssay data set” (2004).
